According to PubChem BioAssay AID1508600 (Functional Genomics Laboratory (NCATS/FGL), 2020):
Out of some 53,000 sequences screened, about 3,700 (7%) were called active. This is one part of a sample in which actives are shown more often than they occur. Values without a mark were called inactive.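 How the source made its calls: active means gene knockdowns whose robust z-score for IL-1 alpha signal is at least 2 or at most -2, so actives lie on both sides; inactive means the rest.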

assay: Components of the Cytosolic LPS Sensing Pathway: Gene Identification via Genome-wide siRNA Screen; settings: RAW264.7 macrophages, IL-1a HTRF, actives lie on both sides, screened at 100 nM (by protocol), cells primed 5 h with Pam3CSK4 first;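 further: robust z of the log signal after scaling to non-targeting control siRNA wells of the plate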
How it was run: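 Cells (RAW264.7, 1×10^4 per well) were transfected with siRNA at 100 nM and cultured 48h at 37 degrees C. Pam3CSK4 was added for 5 hours; LipidA transfection followed for 24 hour. IL-1a was then measured by HTRF.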

| Sequence | z-score |
| --- | --- |
| GGGUUAGGUUGGGAUGGAUTT against Ccnd3 | -0.466 |
| GCUCGAUAUAAUUUCACACTT against Neto1 | -0.75 |
| CCCUUGUCUAAAAUAUACATT against Zfp941 | -0.387 |
| GGACAAGCAAGAAGGAAUUTT against Polr2j | -2.43 (active) |
| GGAGAUUGUGAGAGCCAUGTT against Kcnab3 | -0.753 |
| GGGCCCAGGCUAAAAUAAATT against Cfap100 | 0.367 |
| GGUUGUUUCCAGUAUUCUGTT against Apc2 | 1.18 |
| GGAGACAGUGGUAUUUUGATT against Birc5 | 0.468 |
| GGCAAAUGUACUAAAAUGATT against Gpr34 | 0.764 |
| CGACAACGACAUCAUGGAATT against Sfrp2 | 1.52 |
| GGCACAAGCAGGAGAUAAATT against Serpinb2 | 2.05 (active) |
| GGAAAUCAGCUGAAUUACUTT against Dicer1 | 1.07 |
| GCAAUGUGUAUCAGCCGACTT against Gprc5b | 3.38 (active) |
| GGUGUUUACUCCGUACCCATT against Tbrg4 | -2 |
| GGGCUGAUGUGGGCUAAAUTT against Tmem38a | 2.47 (active) |
| GGCAAAAUCUCAUCAGUCCTT against Iqcc | -0.131 |
| CCAAGGUAUGAAGAUAUUUTT against Rfpl4 | 0.575 |
| GGUCAUGCAAGACAAGAUCTT against Lrrc8c | 0.487 |
| GGAUGAGAGAAAGUUACCCTT against Tspo2 | -2.78 (active) |
| GGAUCCAAGGUGAAAAUAUTT against Fam131a | -2.25 (active) |
| GGAAUGCAUGAUGAUGUCATT against Prl7a2 | -0.783 |
| GCUGGUUAGACCCUUCCAATT against Hnf4g | 3.56 (active) |
| GGACGAUGUAUUGUUAUUGTT against Lrp10 | 1.49 |

| Sequence | z-score |
| --- | --- |
| GGCUAUCUUUUCAGCUUUATT against Sox30 | 0.212 |
| GGCGUGUAUGUCAAAAAUATT against Grip1 | -0.201 |
| GGUCCAGUUGGAGAUGACATT against Ube2d3 | -1.04 |
| GGUACACUACAUGACUCAUTT against Sall4 | 2.35 (active) |
| GCUUACUACCAUUGGGAAUTT against Samt2 | 1.65 |
| GGACGUGUAGCUUGGAAUATT against Rnf26 | 5.33 (active) |
| CCCUCUACUACUGCAUCGUTT against Xkr7 | 1.74 |
| GGAGUUGCCUCUGAAGACCTT against Ccm2l | 0.797 |
| GGUUCGUCGCCUUUUAGGGTT against Alx4 | 3.74 (active) |
| GAGAAGAAAAAAUGCAGUGTT against Olfr825 | 0.0375 |
| CCUUUUAUAACUGCUCUCUTT against Jpt2 | -1.01 |
| CCCUAUAAAGAGAAAUUGGTT against Zfp663 | -0.166 |
| GGCAGAUCAGAAUUGAAUUTT against Fgd6 | -0.528 |
| GCCUGGAAUGCAGAAUCGATT against Vwa2 | -0.0276 |
| GGUUUGUCAACAAGUGUCATT against Dicer1 | -2.17 (active) |
| GGAAAGGAUAAAGUAUAUCTT against Aspm | -0.0167 |
| CGUUAGCUGUUAUGAUCUATT against Cept1 | 0.203 |
| GGAGAAAUUCUUCAAUGAGTT against Syt2 | -0.19 |
| GGCCAGAACCACCAAAGAATT against Zc2hc1a | -0.753 |
| GGAUAACCUUGAGUAGGUGTT against Olfr906 | 0.484 |
| GGGCAGUAAGACCUUCAUGTT against Dhcr24 | 0.685 |
| CCUGAUGGAUGAUGAAUCATT against Trap1a | -1.42 |
| GCUACCUGCGACAAGAAAUTT against Defb23 | -0.79 |

| Sequence | z-score |
| --- | --- |
| GGAGUAUGCUGUCAAAAUCTT against Mknk1 | 0.259 |
| CCUUAAACUUGGCCGAGGUTT against Trmt112 | 0.748 |
| GGGUCACACUUCAUGGCUUTT against Pofut1 | -2.07 (active) |
| GGUAGACGGAAUCUAUUUATT against Kcnj15 | -1.31 |
| GGCAAUACUGGAAGGGUGUTT against Eps15 | -1.03 |
| GGUAUUUUUGCAUUUGUCCTT against Pip4p2 | 1.32 |
| GAAGCUAGAAGAGAUUAAATT against Cep41 | 0.821 |
| CCUACCAUACCAUGAGCAGTT against Pou4f3 | 1.52 |
| GGAAAAUGGAGAACUAAAGTT against Uxs1 | 1.88 |
| CCACAGGGAGACAUGAUAUTT against Coprs | -0.292 |
| GGUGCUGGCAACCUUUUGUTT against Masp1 | 0.16 |
| GGAGGGAAGAAACAAUCUATT against Rnf40 | 0.497 |
| GGAGAUCUUGAGAUUGUAUTT against Ticrr | 0.424 |
| GGUAUAAUUGGAAUUGUGATT against Morc1 | -0.658 |
| GCAUGUUUACCUCAAAGUGTT against Cd209e | 0.843 |
| CGAAAUUGCUGACUCAGAATT against Arl6ip6 | 0.549 |
| CCAAGUCUACCUCUAUUUUTT against Pbsn | 1.77 |
| GGUGCUUAAUUCCUGUCCCTT against Ggn | -0.855 |
| GGAAGAAGGAAGGUUCAGATT against Strm | -0.581 |
| GGGUUUGAGUGCUGUGAAGTT against Ap4s1 | -2.66 (active) |
| GGACAACACCCUGAUGAUATT against Vmn1r208 | -1.07 |
| GAGACAAUGCAGCAAAAUCTT against Gm839 | -1.13 |
| GGACUGAAUCUUUAAAGGUTT against Nkx1-2 | 0.199 |
